Screening data from PubChem.
CHO-K1 Ca antag = counter-screen for M1 antagonists: effect in parental CHO-K1 cells. ATP-induced calcium, Fluo-8 fluorescence. inhibition, % at 3 µM. 360,000 tested, 0.6% active. AID 602250;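 active = inhibition above a per-plate cutoff, the plate's mean sample inhibition plus 3 SD, cut at about 24% in these data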
M1 antag = human CHRM1 antagonism; AID 588852; 360,000 tested, 1.3% active; inhibition, % at 3 µM; CHO-K1 hM1, Fluo-8 calcium fluorescence, ACh EC80 antagonist;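 active = percent inhibition above its own plate's cutoff, namely the mean of that plate's compound wells plus 3 SD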;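 also: peak over basal fluorescence ratio during 140 s after agonist addition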
Target sequence (P11229 whole entry, looked up): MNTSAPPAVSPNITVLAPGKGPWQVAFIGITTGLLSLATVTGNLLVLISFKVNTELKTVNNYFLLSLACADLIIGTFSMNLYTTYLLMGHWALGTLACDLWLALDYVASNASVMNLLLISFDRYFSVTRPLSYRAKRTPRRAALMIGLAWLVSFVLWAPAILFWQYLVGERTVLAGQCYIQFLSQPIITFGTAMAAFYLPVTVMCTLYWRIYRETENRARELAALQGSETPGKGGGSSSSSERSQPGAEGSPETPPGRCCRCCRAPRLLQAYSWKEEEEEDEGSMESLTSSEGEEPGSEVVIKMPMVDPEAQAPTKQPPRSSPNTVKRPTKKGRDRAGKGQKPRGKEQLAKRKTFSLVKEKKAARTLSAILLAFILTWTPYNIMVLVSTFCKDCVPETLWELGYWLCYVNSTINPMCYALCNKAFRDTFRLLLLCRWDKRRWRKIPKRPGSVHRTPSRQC
M1 PAM = potentiates human M1 receptor response to acetylcholine. 360,000 tested, 0.088% active. P11229. activation, % at 3 µM. CHO-K1 hM1, Fluo-8 calcium fluorescence, ACh EC20; 0% = ACh EC20, 100% = maximal ACh; in the data active = activation above about 19%, passing the limit was not always enough
M1 PAM parental = nonselective activator or artifact in parental CHO-K1 calcium assay; activation, % at 3 µM; AID 602247; 360,000 tested, 0.02% active; ATP EC20, Fluo-8 calcium fluorescence; 0% at ATP EC20, 100% at ATP max;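 active = activation above the run cutoff, the mean activation of all test compounds plus 3 SD, cut at about 40% in these data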;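 also: peak over basal fluorescence ratio in a 140 s read after ATP addition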
CHO-K1 Ca ag = counter-screen for M1 agonists: effect in parental CHO-K1 cells | Fluo-8 calcium fluorescence; scaled to maximal ATP response, vehicle zero | activation, % at 3 µM | 360,000 tested, 0.48% active; in the data active = activation above about 15%;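 also: untransfected CHO-K1 host cells lacking M1 receptor as counterscreen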
M1 ag = agonists of human M1 muscarinic receptor; activation, % at 3 µM; 360,000 tested, 0.33% active; P11229; CHO-K1 hM1, Fluo-8 calcium fluorescence, agonist mode; 0% DMSO, 100% acetylcholine EC100;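 active = activation above the run's mean compound activation plus 3 SD, cut at about 16% in these data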;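 also: peak over basal fluorescence ratio within a 140 s kinetic read after compound addition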
A number is an active result; n = inactive; x = no result shown. Compounds with a hit are over-represented: about 2.3% of the library has one in this group of screens.

SMILES | CHO-K1 Ca antag | M1 antag | M1 PAM | M1 PAM parental | CHO-K1 Ca ag | M1 ag
COC(=O)[C@]12CCCCC=C1N(Cc1ccco1)C(=O)[C@H](CC(=O)NCc1ccc(C)o1)C2 | n | x | x | n | n | x
CC1=C([N+](=O)[O-])C(c2ccccc2Cl)NC(=O)N1C (configuration not stated) | n | n | n | n | 17 | n
O=C(Nc1ccc(O)cc1)c1ccccc1OCc1ccccc1 | n | n | n | n | 16.1 | n
O=C(NC(=S)NCCC1=CCCCC1)c1cncc(Br)c1 | n | n | n | n | 16 | n
O=C1CN(C(=O)c2cc3ccccc3oc2=O)C(c2ccccc2)c2cc(F)ccc2N1 (configuration not stated) | n | n | n | n | n | n
CN(C)S(=O)(=O)c1cccc(COC(=O)c2cccnc2Cl)c1 | n | n | n | n | 17 | n
CC(=O)c1ccc(N2CCN(S(=O)(=O)c3cccc4nsnc34)CC2)cc1 | 24.2 | n | n | n | n | n
Cc1ccc2c(c1)NC(=O)C(CC(=O)NCCCN1CCCCC1C)O2 (configuration not stated) | n | n | n | n | n | n
CC(C)Cn1c(N)c(C(=O)COC(=O)/C=C/c2ccccc2)c(=O)n(C)c1=O | 28 | 30 | n | n | n | n
NS(=O)(=O)c1ccc(CCNC(=O)CSc2nc3ccccc3c(=O)n2CC2CCCO2)cc1 (configuration not stated) | n | n | n | n | n | n
CCCCn1nnnc1C(c1ccccc1)N1CCN(C/C=C/c2ccccc2)CC1 (configuration not stated) | n | 53 | n | n | n | n
CCOC(=O)C1CCN(c2ncnc3c(C)csc23)CC1 | n | 40 | n | n | 15 | n
CCOc1ccc(CNC(=O)CCCOc2cc(=O)n(C)c3ccccc23)cc1 | n | n | n | n | n | n
O=C(NNC(=O)c1ccc(-n2cncn2)c([N+](=O)[O-])c1)c1cccc(Cl)c1 | 47.5 | n | n | n | n | n
O=C(CN1C(=O)C(=O)N(C2CCCC2)C1=O)Nc1ccc(OC(F)F)cc1 | n | n | n | n | n | n
O=C(N/N=C/c1ccc(O)c(O)c1)c1ccc(CSc2cccc3cccnc23)cc1 | n | n | n | n | n | 24
CCN(CC)CCOC(=O)c1ccc(NC(=O)CCCN2C(=O)/C(=C\c3cccs3)SC2=S)cc1 | n | 43 | n | n | n | n
COc1ccc([N+](=O)[O-])cc1NC(=O)c1cc(C)c(C)o1 | 24.8 | n | n | n | n | n
Cc1ccc(C(C)C)c(OCCCCN2CCNCC2)c1 | n | n | n | n | n | n
O=C(CCNS(=O)(=O)c1ccc2nsnc2c1)N1CCN(c2ccncc2)CC1 | n | 61.8 | n | n | n | n
CCOC(=O)Cc1c(C)[nH]c(=S)[nH]c1=O | n | n | n | n | n | n
C[C@@]12C(=O)Nc3ccc(F)cc3C(=O)N1[C@H]1c3ccccc3OC[C@@H]1[C@@H]2c1ccccc1 | n | 89 | n | n | n | n
FC(F)(F)c1ccc(CN2C[C@@H]3C(c4ccc(C(F)(F)F)cc4)C4(c5cccnc5)CC3(C4)[C@H]2c2ccccc2)cc1 (some centres not stated) | n | n | n | n | n | n
Cc1ccccc1-n1nnnc1SCC(N)=O | n | n | n | n | n | n
CCN(CC)CC#CCC(O)(c1ccccc1)c1ccc(Br)cc1 (configuration not stated) | n | 91.7 | n | n | n | n
SMILES | CHO-K1 Ca antag | M1 antag | M1 PAM | M1 PAM parental | CHO-K1 Ca ag | M1 ag
Cc1cccc(C)c1-n1nnnc1C(c1cccc2ccccc12)N1CCN(C/C=C/c2ccccc2)CC1 (configuration not stated) | n | n | n | n | n | n
CCCCn1nnnc1C(CC)N1CCN(C/C=C/c2ccccc2)CC1 (configuration not stated) | n | n | n | n | n | n
COc1ccc(C(=O)NNC(=S)NC(=O)c2ccc(OC)cc2)cc1 | n | n | n | n | 34.2 | 23.4
CCCCNC(=O)c1ccc2nc(CC)c(N(CCC(C)C)CCN(C)C)n2c1 | n | n | n | n | n | 22
COC(C[C@@H](O)[C@H](C)[C@@H](O)COCc1ccccc1)OC | n | 50.9 | n | n | n | n
CCc1ccc(CN2CCC(n3nccc3NC(=O)c3ccccc3Cl)CC2)cc1 | n | n | n | n | n | 27.9
NCC(c1ccc(Cl)cc1Cl)c1c[nH]c2ccccc12 (configuration not stated) | 25.2 | n | n | n | 15.3 | n
CCN(CC)CC#CCC(O)(c1ccccc1)c1ccccc1 | n | 93.4 | n | n | n | n
O=C(c1ccccc1)c1ccc2nc(-c3ccc(NC(=O)c4ccccc4Br)cc3)[nH]c2c1 | n | n | n | n | n | n
CC(=O)N1CCN(c2ccc(NC(=S)NC(=O)COc3ccc(C(C)(C)C)cc3)cc2)CC1 | n | n | n | n | n | n
COc1ccc(NC(=O)c2ccccc2Oc2ccccc2)c(OC)c1 | n | n | n | n | n | n
Cc1cc(SCC(=O)NCCC2=CCCCC2)nc2ccccc12 | n | n | n | n | n | n
Cc1c(OCC(=O)NC2CCN(Cc3ccccc3)CC2)ccc2c3c(c(=O)oc12)CCC3 | n | n | n | n | n | n
CCOc1c(OC(C)=O)ccc(/C=C/c2ccc3cccc(OC(C)=O)c3n2)c1[N+](=O)[O-] | n | n | n | n | n | n
O=C(Nc1cccc(/C=C/c2ccccn2)c1)c1ccc(-n2cncn2)cc1 | n | 31 | n | n | n | n
COC(=O)[C@H](Cc1ccccc1)NC(=O)NCCc1ccccc1F | n | n | n | n | n | n
CCOC(=O)C1CCN(CC(C)(C)NS(=O)(=O)c2ccccc2)CC1 | n | n | n | n | 18.5 | n
C=CCSc1nc2sc3c(c2c(=O)n1-c1ccccc1)CCN(C)C3 | n | 37 | n | n | n | n
NC(=O)C1=C(c2ccccc2)c2ccccc2C1=O | 27.5 | n | n | n | n | n
COc1ccc(Nc2nnc(Cc3ccncc3)c3ccccc23)c(OC)c1 | n | n | n | n | n | 51.5
c1cnc2c(SCc3ccc(-c4nnco4)cc3)cccc2c1 | n | n | n | n | n | 16
CCN(CC#CCC(O)(c1ccccc1)C1CCCC1)C(C)C (configuration not stated) | n | 99 | n | n | n | n
CN(CC(=O)Nc1ccc(Cl)c(C(F)(F)F)c1)C(=O)CCCNC(=O)c1ccc(Cl)cc1 | n | n | n | n | n | n
CCC(C)[C@H](NS(=O)(=O)c1ccc(C)cc1)C(=O)N1CCC(C(=O)N[C@@H](Cc2ccccc2)C(=O)O)CC1 (some centres not stated) | n | n | n | n | n | n
COc1ccccc1CCN1CCCC(CN(C)CC(C)(C)CO)C1 (configuration not stated) | n | 46.7 | n | n | n | n
